# The whole screen tested about 310,000 compounds, of which about 2,200 (0.71%) showed an effect of 50% or more. The effect is printed as a negative number. The list comes from a sample in which strong results are over-represented; it also holds similar structures and randomly drawn compounds.
# Target: human ether-à-go-go-related gene (hERG) potassium channel (human, UniProt Q12809)
# Assay: primary screen, population patch clamp on CHO cells stably expressing hERG; higher = less effect of the substance
# Sequence of human ether-à-go-go-related gene (hERG) potassium channel (Q12809 whole entry, looked up): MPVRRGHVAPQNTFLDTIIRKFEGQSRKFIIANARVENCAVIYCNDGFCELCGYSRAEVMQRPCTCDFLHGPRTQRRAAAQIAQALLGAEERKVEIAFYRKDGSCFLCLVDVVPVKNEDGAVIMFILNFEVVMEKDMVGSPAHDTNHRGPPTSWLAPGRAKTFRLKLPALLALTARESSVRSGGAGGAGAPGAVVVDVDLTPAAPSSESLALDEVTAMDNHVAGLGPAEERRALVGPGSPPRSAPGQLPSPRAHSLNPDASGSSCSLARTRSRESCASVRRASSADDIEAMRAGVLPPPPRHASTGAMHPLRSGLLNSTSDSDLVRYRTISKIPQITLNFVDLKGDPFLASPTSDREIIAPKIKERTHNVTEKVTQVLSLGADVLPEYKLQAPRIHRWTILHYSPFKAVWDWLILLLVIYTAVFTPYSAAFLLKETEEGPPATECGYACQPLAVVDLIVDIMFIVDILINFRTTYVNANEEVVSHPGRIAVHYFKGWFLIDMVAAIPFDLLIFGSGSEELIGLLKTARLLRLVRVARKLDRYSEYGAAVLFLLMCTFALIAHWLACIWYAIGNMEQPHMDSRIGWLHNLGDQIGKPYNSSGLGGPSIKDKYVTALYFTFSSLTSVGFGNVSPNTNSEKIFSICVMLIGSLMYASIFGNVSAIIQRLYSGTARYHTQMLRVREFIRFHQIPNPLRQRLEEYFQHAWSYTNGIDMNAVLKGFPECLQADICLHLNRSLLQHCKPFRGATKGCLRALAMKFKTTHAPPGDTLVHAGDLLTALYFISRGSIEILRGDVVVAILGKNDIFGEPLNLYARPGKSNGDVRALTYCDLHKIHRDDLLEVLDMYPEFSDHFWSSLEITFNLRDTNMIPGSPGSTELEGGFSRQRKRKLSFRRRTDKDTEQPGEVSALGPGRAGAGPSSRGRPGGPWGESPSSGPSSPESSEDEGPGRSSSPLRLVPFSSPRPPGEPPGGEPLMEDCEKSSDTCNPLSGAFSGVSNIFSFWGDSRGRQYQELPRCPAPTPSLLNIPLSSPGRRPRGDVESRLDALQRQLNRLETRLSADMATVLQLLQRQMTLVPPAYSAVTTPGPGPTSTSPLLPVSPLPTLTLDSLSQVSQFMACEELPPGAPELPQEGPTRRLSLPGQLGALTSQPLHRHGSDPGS
row,SMILES,"hERG current change (%, negative = inhibition) at 1uM [%]"
1,c1ccc2c(N3CCCCC3)nc(N3CCCCC3)nc2c1,-3.29
2,Cn1c(=O)c2c(nc(NC3CCCCC3)n2CC(=O)C23CC4CC(CC(C4)C2)C3)n(C)c1=O,15.4
3,CN1CCN(C(=O)/C(=C/c2ccc([N+](=O)[O-])cc2)NC(=O)c2ccccc2)CC1,-90.4
4,O=C(NCc1cccnc1)/C(=C/c1ccccc1)NC(=O)c1ccccc1,-23.3
5,C/C(CC(=O)Nc1cccc(Cl)c1Cl)=N\NC(=O)c1ccccc1C,8.35
6,COc1ccc(OC)c(CN2CCC(N3CCC(C(=O)NC4CC4)CC3)CC2)c1,4.7
7,CCOc1ccc(NC(=O)CN(C)C(=O)c2ccc(NC3CC3)c([N+](=O)[O-])c2)cc1OCC,-18.3
8,CC1CC(C)CN(C(=O)c2ccc(C(=O)c3ccccc3)cc2)C1 (stereo not shown),-1.23
9,COc1cccc(C(=O)N2CCN(C3CCCCC3)CC2)c1.O=C(O)C(=O)O,6.64
10,COC(=O)C1(C)Cc2cc(OC(C)=O)c(OC(C)=O)cc2N1 (stereo not shown),11.7
11,CC1(C)CC(=O)C(C2c3ccccc3S(=O)(=O)c3ccccc32)C(=O)C1,16.3
12,COc1cc(OC)cc(C(=O)NCC2CCCN(Cc3ccc(SC)cc3)C2)c1 (stereo not shown),-34.6
13,COc1cccc(NC(=O)C(Sc2nc3ccccc3c(=O)n2CC(C)C)c2ccccc2)c1 (stereo not shown),6.46
14,COc1ccc(NC(C)=[N+](C)CCNS(=O)(=O)c2ccc(Cl)cc2)cc1.[I-],-59.5
15,O=C1NC(=O)C(CCc2ccncc2)(Cc2ccc3c(c2)OCO3)C(=O)N1CCc1ccccc1 (stereo not shown),-10.8
16,COc1ccc(C(=O)NC2CC2)cc1OC1CCN(Cc2ccccc2O)CC1,-91.5
17,COc1cc(C(C)=O)ccc1OCC(O)CNCC1(N2CCCCC2)CCCCC1.O=C(O)C(=O)O (stereo not shown),2.35
18,CSc1ncc(Sc2ccccc2)c(C(=O)O)n1,10.3
19,CC1(C)CN(c2ccc(C(=O)c3ccccc3)cc2)C1=O,6.95
20,Cc1ccc(Nc2nc(N)nc(CN3CCCCCC3)n2)c(C)c1,-21.7
21,O=C(NCCO)/C(=C/c1cccc([N+](=O)[O-])c1)NC(=O)c1ccco1,9.43
22,CN(C)S(=O)(=O)c1ccc(C(=O)NCC(C)(C)CN=C2NS(=O)(=O)c3ccccc32)cc1,1.35
23,CCOc1ccc(C(=O)N2CCCCCC2)cc1,9.17
24,CCCCN1C(=O)C(=O)N(CC(=O)NC2CCCc3ccccc32)C1=O (stereo not shown),8.35
25,CC(C)C(=O)NC(NC(=S)Nc1ccc(S(N)(=O)=O)cc1)C(Cl)(Cl)Cl (stereo not shown),12.7

row,SMILES,"hERG current change (%, negative = inhibition) at 1uM [%]"
1,COc1cccc(CN(C)CC2CCCN(CCc3ccc(Cl)cc3)C2)c1OC (stereo not shown),-3.32
2,COc1ccc(CC(=O)Nc2ccc(-c3noc(-c4ccccc4OC)n3)cc2)cc1,-11.7
3,Cc1oc(-c2ccc(Cl)cc2)nc1CN1CCCN(C(=O)c2ccco2)CC1,-57.4
4,O=C(CCCN1CCC(O)(c2ccc(Br)cc2)CC1)c1ccc(F)cc1,-75.7
5,N#Cc1cc2[nH]c3ccccc3c2[n+](-c2ccc([N+](=O)[O-])cc2)c1N.[Cl-],-28.7
6,COc1ccc(N2CCN(C(=O)c3ccc(C)cc3)CC2)c([N+](=O)[O-])c1,-29.7
7,O=[N+]([O-])c1ccc(NC2CCN(Cc3ccccc3)CC2)c([N+](=O)[O-])c1,-60
8,COc1ccc(OC)c(CN2CCN(C(=O)Cc3ccccc3)CC2)c1.O=C(O)C(=O)O,17.6
9,CC(=O)N1CCCc2cc(S(=O)(=O)NC(C(=O)NC(C)c3ccccc3)C(C)C)ccc21 (stereo not shown),1.38
10,CCCCNC(=O)c1cc2c(=O)n3cccc(C)c3nc2n(Cc2ccncc2)c1=N,-75.4
11,O=C(CCCC(=O)N1CCN(c2ccc([N+](=O)[O-])cc2)CC1)c1ccccc1,-66
12,Brc1ccccc1OCCCCN1CCCCC1,-1.28
13,COc1ccc(Cc2nc3ccc(C(=O)NC(C)c4cn(C)nc4C)cc3o2)cc1 (stereo not shown),9.59
14,CCOC(=O)C1(CCOc2ccccc2)CCN(C(=O)CCSC)CC1,-11.3
15,COc1ccc(NC(=S)N2CCC(NC(=O)c3ccc(OC)cc3)CC2)cc1,11.3
16,COc1cc(F)cc(-c2ccc3c(c2)c(-c2cccs2)c(-c2cc(OC)cc(OC)c2)n3C)c1,12.5
17,COc1cccc(CN2CCC(n3nccc3NC(=O)CCCc3ccccc3)CC2)c1O,-55.4
18,CCOC(=O)N1CCN(C(=O)c2oc3ccc(S(=O)(=O)N4CC(C)CC(C)C4)cc3c2C)CC1 (stereo not shown),0.354
19,COc1cc2c(cc1OC)C1(Nc3c-2c(Cc2ccccc2)nn3-c2ccccc2)C(=O)Nc2ccccc21 (stereo not shown),12.4
20,Cc1ccc(NC(=O)c2c3c(nc4ccccc24)CCC3)cc1,7.04
21,CCC(C)C1C(C#N)=C(N)Oc2n[nH]c(C)c21 (stereo not shown),14.1
22,COc1ccc(CCNC(=O)c2c(C)nc3ccccn23)cc1OC,-9.75
23,CN1CCN(CCOCCOc2ccc(Br)cc2Cl)CC1.O=C(O)C(=O)O,10.1
24,CC(C)C(NC(=O)c1ccccc1)c1nnc(SCC(=O)Nc2nccs2)n1C (stereo not shown),15.7

# — paper PMC4336329 (PLoS ONE, 2015)
